Results as given in PubChem BioAssay (NCATS).
Results filed as inconclusive are left out. Active and inactive are the calls of the source. Calls come from the whole dose curve; as a rule, active = well fitted curve in the direction sought with a large enough effect; inconclusive = small, poorly fitted or top-dose-only effect, or another doubt; inactive = no such curve, though single readings can be large; an effect the other way counts as inactive or inconclusive.

Tests used:
[1] = tested on: NIH3T3; assay: qHTS assay to identify novel small-molecules to repurpose for Merkel cell carcinoma treatment (AID 1296009); conditions: MCC and control cell lines, CellTiter-Glo viability, 72 h; at 44.8 µM (top of the series) unless noted; note: nearly all actives have a fitted effect of over 60% in size
In short: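 qHTS format: cells treated with library compounds in DMSO across 8 (NPC) or 11 (MIPE) concentrations. Readout after 72 hr at 37 degree celsius was CellTiter-Glo luminescence.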

[2] = tested on: C33A; assay: Primary qHTS to identify gynecologic anti-cancer compounds using libraries of approved drugs and bioactive compounds (AID 1345084); conditions: Gynecologic cancer cell panel viability, ATPlite luminescence, 48 h; series mostly up to 57.5 µM; note: % is set by controls: 0 for no effect and ±100 for the full control effect; nearly all actives have a fitted effect of over 55% in size
In short: (§1)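 In this quantitative HTS, cell killing is estimated from loss of ATP-dependent luciferase light. Cells see five compound concentrations over a 48 h exposure.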

[3] = tested on: CAOV3; assay: as above; conditions: Gynecologic cancer cell panel viability, ATPlite luminescence, 48 h; series mostly up to 57.5 µM
In short: as §1

[4] = tested on: CASKI; assay: as above; conditions: Gynecologic cancer cell panel viability, ATPlite luminescence, 48 h; series mostly up to 57.5 µM
In short: as §1

[5] = tested on: Es-2; assay: as above; conditions: Gynecologic cancer cell panel viability, ATPlite luminescence, 48 h; series mostly up to 57.5 µM
In short: as §1

[6] = tested on: HeLa; assay: as above; conditions: Gynecologic cancer cell panel viability, ATPlite luminescence, 48 h; series mostly up to 57.5 µM
In short: as §1

[7] = tested on: Hek293T; assay: as above; conditions: Gynecologic cancer cell panel viability, ATPlite luminescence, 48 h, control line for the selectivity index; series mostly up to 57.5 µM
In short: as §1

[8] = tested on: JEG-3; assay: as above; conditions: Gynecologic cancer cell panel viability, ATPlite luminescence, 48 h; series mostly up to 57.5 µM
In short: as §1

[9] = tested on: OV90; assay: as above; conditions: Gynecologic cancer cell panel viability, ATPlite luminescence, 48 h; series mostly up to 57.5 µM
In short: as §1

[10] = tested on: PA-1; assay: as above; conditions: Gynecologic cancer cell panel viability, ATPlite luminescence, 48 h; series mostly up to 57.5 µM
In short: as §1

[11] = tested on: SKOV3; assay: as above; conditions: Gynecologic cancer cell panel viability, ATPlite luminescence, 48 h; series mostly up to 57.5 µM
In short: as §1

[12] = tested on: Tov-21-G; assay: as above; conditions: Gynecologic cancer cell panel viability, ATPlite luminescence, 48 h; series mostly up to 57.5 µM
In short: as §1

[13] = tested on: Tov112D; assay: as above; conditions: Gynecologic cancer cell panel viability, ATPlite luminescence, 48 h; series mostly up to 57.5 µM
In short: as §1

CCC(C)/C=C(C)/C=C/C(=O)C1CCC(O)C(C)(O)C1=O (centres undefined)
inactive: outcome [1] | Potency [2] | Potency [3] | outcome [4] | Potency [5] | Potency [6] | Potency [7] | Potency [8] | Potency [9] | Potency [10] | Potency [11] | Potency [12] | Potency [13]

CCC1OC(=O)C(C)CC(C)C(=O)/C(C)=C/C(C)C(=O)/C=C/C1(C)O (centres undefined)
inactive: outcome [1] | Potency [2] | Potency [3] | outcome [4] | Potency [5] | Potency [6] | Potency [7] | Potency [8] | Potency [9] | Potency [10] | Potency [11] | Potency [12] | Potency [13]

CC1=C(CCC(C)O[C@@H]2O[C@H](CO)[C@@H](O)[C@H](O)[C@H]2O)C(C)(C)CC(O)C1 (some centres undefined)
inactive: outcome [1] | Potency [2] | Potency [3] | outcome [4] | Potency [5] | Potency [6] | Potency [7] | Potency [8] | Potency [9] | Potency [10] | Potency [11] | Potency [12] | Potency [13]

C=C(C(=O)OC)[C@]12O[C@@](C)(CC[C@@]3(O)/C(=C\C)C(=O)O[C@]3(C)C[C@@H]1OC(=O)C(CO)CN1CCCC1C(=O)O)CC2=O (some centres undefined)
inactive: outcome [1] inactive [at 17.4 µM] | Potency [2] | Potency [3] | outcome [4] | Potency [5] | Potency [6] | Potency [7] | Potency [8] | Potency [9] | Potency [10] | Potency [11] | Potency [12] | Potency [13]

COc1ccc(CCc2nc3cc(-c4c(C)noc4C)ccc3n2C[C@H](C)N2CCOCC2)cc1Cl
inactive: outcome [1] | Potency [2] | Potency [3] | outcome [4] | Potency [5] | Potency [6] | Potency [7] | Potency [8] | Potency [9] | Potency [10] | Potency [11] | Potency [12] | Potency [13]

COc1cc(CC2COC(c3ccc(OC4OC(CO)C(O)C(O)C4O)c(OC)c3)C2CO)ccc1O (centres undefined)
inactive: outcome [1] inactive [at 17.4 µM] | Potency [2] | Potency [3] | outcome [4] | Potency [5] | Potency [6] | Potency [7] | Potency [8] | Potency [9] | Potency [10] | Potency [11] | Potency [12] | Potency [13]

CC(C)C1NC(=O)C2CCCN2C1=O (centres undefined)
inactive: outcome [1] | Potency [2] | Potency [3] | outcome [4] | Potency [5] | Potency [6] | Potency [7] | Potency [8] | Potency [9] | Potency [10] | Potency [11] | Potency [12] | Potency [13]

O=C(O)CCc1cccc(O)c1O[C@@H]1O[C@H](CO)[C@@H](O)[C@H](O)[C@H]1O
inactive: outcome [1] | Potency [2] | Potency [3] | outcome [4] | Potency [5] | Potency [6] | Potency [7] | Potency [8] | Potency [9] | Potency [10] | Potency [11] | Potency [12] | Potency [13]

CC1=C2CC(=O)C(C)CC/C=C(\C)CC2(O)OC1=O (centres undefined)
inactive: outcome [1] | Potency [2] | Potency [3] | outcome [4] | Potency [5] | Potency [6] | Potency [7] | Potency [8] | Potency [9] | Potency [10] | Potency [11] | Potency [12] | Potency [13]

C=C[C@@]1(C)CCC2=C([C@H]1OC(C)=O)[C@H](OC(C)=O)CC1[C@](C)(C(=O)OC)CC[C@H](OC(C)=O)[C@]21C (some centres undefined)
inactive: outcome [1] inactive [at 17.4 µM] | Potency [2] | Potency [3] | outcome [4] | Potency [5] | Potency [6] | Potency [7] | Potency [8] | Potency [9] | Potency [10] | Potency [11] | Potency [12] | Potency [13]

O=C(C[C@@H]1C(C(=O)O)=CO[C@@H](O[C@@H]2O[C@H](CO)[C@@H](O)[C@H](O)[C@H]2O)/C1=C\CO)OCCc1ccc(O)cc1
inactive: outcome [1] inactive [at 17.4 µM] | Potency [2] | Potency [3] | outcome [4] | Potency [5] | Potency [6] | Potency [7] | Potency [8] | Potency [9] | Potency [10] | Potency [11] | Potency [12] | Potency [13]

CC(C)C1CCC(C(=O)N[C@@H](Cc2ccccc2)C(=O)O)CC1 (some centres undefined)
inactive: outcome [1] | Potency [2] | Potency [3] | outcome [4] | Potency [5] | Potency [6] | Potency [7] | Potency [8] | Potency [9] | Potency [10] | Potency [11] | Potency [12] | Potency [13]

C=C(C)C(O)COc1ccc(CC(=O)O)cc1 (centres undefined)
inactive: outcome [1] | Potency [2] | Potency [3] | outcome [4] | Potency [5] | Potency [6] | Potency [7] | Potency [8] | Potency [9] | Potency [10] | Potency [11] | Potency [12] | Potency [13]

O=S(=O)(O)c1ccc(Nc2ncnc3c2ncn3[C@@H]2O[C@H](CO)[C@@H](O)[C@H]2O)cc1
inactive: outcome [1] | Potency [2] | Potency [3] | outcome [4] | Potency [5] | Potency [6] | Potency [7] | Potency [8] | Potency [9] | Potency [10] | Potency [11] | Potency [12] | Potency [13]

CCC(C)C(N)C(=O)NCCN1CCOCC1 (centres undefined)
inactive: outcome [1] | Potency [2] | Potency [3] | outcome [4] | Potency [5] | Potency [6] | Potency [7] | Potency [8] | Potency [9] | Potency [10] | Potency [11] | Potency [12] | Potency [13]

COc1ccc(N2CCN(CCCNC(=O)Cn3c(=O)c4cccn4c4c(C)ccnc43)CC2)cc1
inactive: outcome [1] | Potency [2] | Potency [3] | outcome [4] | Potency [5] | Potency [6] | Potency [7] | Potency [8] | Potency [9] | Potency [10] | Potency [11] | Potency [12] | Potency [13]

COc1cc(C2Oc3c(OC)cc(/C=C/C(=O)OC4CC(O)(C(=O)O)CC(O)C4O)cc3C2CO)ccc1O (centres undefined)
inactive: outcome [1] inactive [at 17.4 µM] | Potency [2] | Potency [3] | outcome [4] | Potency [5] | Potency [6] | Potency [7] | Potency [8] | Potency [9] | Potency [10] | Potency [11] | Potency [12] | Potency [13]

Cc1sc(C)c(C(=O)NC2(c3ccc(C(=O)O)cc3)CC2)c1Cc1ccc(C(F)(F)F)cc1
inactive: outcome [1] | Potency [2] | Potency [3] | outcome [4] | Potency [5] | Potency [6] | Potency [7] | Potency [8] | Potency [9] | Potency [10] | Potency [11] | Potency [12] | Potency [13]

CC(C)=C1CC2C(CCC2(C)O)C(C)(O)CC1=O (centres undefined)
inactive: outcome [1] | Potency [2] | Potency [3] | outcome [4] | Potency [5] | Potency [6] | Potency [7] | Potency [8] | Potency [9] | Potency [10] | Potency [11] | Potency [12] | Potency [13]

CC(C)=CCC/C(C)=C/CO[C@@H]1O[C@H](CO[C@@H]2OC[C@](O)(CO)[C@H]2O)[C@@H](O)[C@H](O)[C@H]1O
inactive: outcome [1] inactive [at 17.4 µM] | Potency [2] | Potency [3] | outcome [4] | Potency [5] | Potency [6] | Potency [7] | Potency [8] | Potency [9] | Potency [10] | Potency [11] | Potency [12] | Potency [13]

CC1(C)CC[C@]2(C(=O)O[C@@H]3O[C@H](CO)[C@@H](O)[C@H](O)[C@H]3O)CC[C@]3(C)C(=CCC4[C@@]5(C)C[C@H](O)[C@H](O[C@@H]6O[C@H](C(=O)O)[C@@H](O)[C@H](O)[C@H]6O)[C@@](C)(CO)C5CC[C@]43C)C2C1 (some centres undefined)
inactive: outcome [1] inactive [at 9.27 µM] | activity change, negative = cytotoxicity [2] -10.3% [at 6.55 µM] | activity change, negative = cytotoxicity [3] 19.8% [at 6.55 µM] | activity change, negative = cytotoxicity [4] -13.7% [at 6.55 µM] | activity change, negative = cytotoxicity [5] -1.31% [at 6.55 µM] | activity change, negative = cytotoxicity [6] -7.43% [at 6.55 µM] | activity change, negative = cytotoxicity [7] -0.0375% [at 6.55 µM] | activity change, negative = cytotoxicity [8] -4.92% [at 6.55 µM] | activity change, negative = cytotoxicity [9] -11.4% [at 6.55 µM] | activity change, negative = cytotoxicity [10] 1.64% [at 6.55 µM] | activity change, negative = cytotoxicity [11] 14.6% [at 6.55 µM] | activity change, negative = cytotoxicity [12] -2.15% [at 6.55 µM] | activity change, negative = cytotoxicity [13] 8.5% [at 6.55 µM]

C/C=C(\C)C(=O)OC[C@H]1O[C@@H](O[C@H]2[C@@H](O[C@H]3O[C@H](COC(=O)/C(C)=C/C)[C@@H](O)[C@H](O)[C@H]3O[C@@H]3O[C@H](CO)[C@@H](O)[C@H](OC(=O)/C(C)=C/C)[C@H]3O)O[C@H](COC(=O)/C(C)=C/C)[C@@H](O)[C@@H]2O)[C@H](O)[C@@H](O)[C@@H]1O
inactive: outcome [1] inactive [at 9.27 µM] | activity change, negative = cytotoxicity [2] 12.3% [at 11.6 µM] | activity change, negative = cytotoxicity [3] 5.53% [at 11.6 µM] | activity change, negative = cytotoxicity [4] -1.71% [at 11.6 µM] | activity change, negative = cytotoxicity [5] 4.24% [at 11.6 µM] | activity change, negative = cytotoxicity [6] -5.55% [at 11.6 µM] | activity change, negative = cytotoxicity [7] 8.78% [at 11.6 µM] | activity change, negative = cytotoxicity [8] 2.17% [at 11.6 µM] | activity change, negative = cytotoxicity [9] -2.51% [at 11.6 µM] | activity change, negative = cytotoxicity [10] -18.4% [at 11.6 µM] | activity change, negative = cytotoxicity [11] 3.76% [at 11.6 µM] | activity change, negative = cytotoxicity [12] 2.42% [at 11.6 µM] | activity change, negative = cytotoxicity [13] 2.79% [at 11.6 µM]

C=C(C(=O)O)C1CC(O)C2(C)CCCC(C)(O)C2C1 (centres undefined)
inactive: outcome [1] | Potency [2] | Potency [3] | outcome [4] | Potency [5] | Potency [6] | Potency [7] | Potency [8] | Potency [9] | Potency [10] | Potency [11] | Potency [12] | Potency [13]
